Entries with a potency or affinity are not part of this list. Records with an inconclusive call do not appear.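 Rule for the calls: active = in every test run, a fitted half-maximal concentration for signal decrease at or below twice the highest tested concentration; inconclusive = runs disagree, flat 30 to 70% decrease, or poor fit; inactive = the rest.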
test: miR-122 activators in hepatoma reporter cells, dose response, cell-based, Huh7 psiCHECK-miR122, Renilla luciferase, cherry-picked (AID 651956); settings: 48 h; series mostly up to 35 µM; activity change, negative = signal decrease: at the top concentration;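 note: Renilla luciferase from a miR-122 sensor reporter so lower signal means miR-122 activation; 0% = median neutral control wells and -100% = median positive control wells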

Activity change, negative = signal decrease, inactive:
Fc1ccc(CN2CCN(c3ncnc4scc(-c5ccc(F)cc5)c34)CC2)cc1 62.3%
C=CCc1c(OC)ccc2ccc(=O)oc12 60%
CN1C(=O)c2cc(NC(=O)Cc3ccccc3)ccc2OC[C@H]2O[C@H](CC(=O)O)CC[C@H]21 377%
CN1C(=O)c2cc(NC(=O)c3ccc(C(F)(F)F)cc3)ccc2OC[C@@H]2O[C@@H](CC(=O)NCc3ccc4c(c3)OCO4)CC[C@H]21 90.6%
CC(=O)N1[C@H](CO)[C@@H](c2ccccc2)[C@H]1CN(C)C(=O)CN1CCOCC1 -6.99%
COc1cccc(NC(=O)N2[C@H](CO)[C@@H](c3ccccc3)[C@H]2CNCC(C)C)c1 -34.4%
CC(=O)N1[C@H](CO)[C@@H](c2ccccc2)[C@H]1CN(C(=O)NC(C)C)C1CCCC1 8.18%
O=C(c1ccco1)N1CCN(C2CC(=O)N(c3ccccc3)C2=O)CC1 (centres undefined) 43.9%
CC(C)C(=O)Nc1ccc2c(c1)C(=O)N(C)[C@H]1CC[C@@H](CC(=O)NCCCN(C)C)O[C@H]1CO2 -23.1%
OC[C@H]1[C@@H](c2ccccc2)[C@@H](CNCC2CCC2)N1CC1CC1 19.1%
CC(C)C(=O)Nc1ccc2c(c1)C(=O)N(C)[C@H]1CC[C@@H](CC(=O)NCc3ccccc3F)O[C@H]1CO2 64.2%
COC(=O)C[C@@H]1CC[C@@H]2[C@@H](COc3ccc(NC(=O)Nc4cccc(C#N)c4)cc3C(=O)N2C)O1 27.5%
COC(=O)c1cc(NS(=O)(=O)c2ccc3c(c2)CCC(=O)N3)cc(C(=O)OC)c1 33.3%
CCCNC(=O)C[C@H]1CC[C@H]2[C@H](COc3ccc(NC(=O)c4ccc(C(F)(F)F)cc4)cc3C(=O)N2C)O1 11.7%
O=C(COC(=O)c1ccccc1)Nc1cc(Cl)ccc1Oc1ccccc1 -24.7%
COC(=O)C[C@H]1CC[C@@H]2[C@@H](COc3ccc(NC(=O)Nc4cccc(F)c4)cc3C(=O)N2C)O1 55.7%
C/C=C/c1ccc([C@@H]2[C@@H](CO)N[C@@H]2CN(CC)C(=O)CN2CCOCC2)cc1 52.7%
CNC(=O)C[C@@H]1CC[C@@H]2[C@H](COc3ccc(NC(=O)NC(C)C)cc3C(=O)N2C)O1 128%
COC(=O)c1c(N)nc(C)n1-c1ccc(OC)cc1 -18.8%
C=CCNC(=S)NNC(=O)Cn1c(-c2ccccc2)cc(=O)n2ncnc12 2.08%
CCN(CC)CCNc1nc(-c2ccccc2)nnc1C(F)(F)F -20.6%
COC(=O)C[C@@H]1CC[C@@H]2[C@H](COc3ccc(NC(=O)c4ccc(F)c(F)c4)cc3C(=O)N2C)O1 -16%
CC1CCN(CCc2nc3cc(NC(=O)Nc4ccccc4)ccc3n2C)CC1 30.1%
CC(=O)Nc1ccc2c(c1)C(=O)N(C)[C@@H]1CC[C@H](CC(=O)NC3CCCCC3)O[C@H]1CO2 85.8%
Cc1cc(C)cc(NC(=O)Nc2ccc3c(c2)C(=O)N(C)[C@@H]2CC[C@H](CC(=O)O)O[C@@H]2CO3)c1 73.4%
CO[C@@H]1CN(C)C(=O)c2ccc(NS(=O)(=O)c3ccc(C)cc3)cc2OC[C@@H](C)N(C(=O)NC(C)C)C[C@H]1C 99%
COc1ccc(C(C#N)Nc2ccc(C)cc2)cc1 (centres undefined) -33.2%
COCCNC(=O)C[C@H]1CC[C@@H]2[C@H](COc3ccc(NC(=O)C4CCOCC4)cc3C(=O)N2C)O1 -14.5%
COc1ccc(CNC(=O)NCCc2c[nH]c3ccccc23)cc1 -1.23%
CCNC(=O)C[C@@H]1CC[C@@H]2[C@@H](COc3ccc(NC(=O)c4ccccc4)cc3C(=O)N2C)O1 57.6%
Cc1cc(C(=O)Nc2ccc3c(c2)C(=O)N(C)[C@H]2CC[C@H](CC(=O)N[C@@H](C)c4ccccc4)O[C@H]2CO3)no1 4.71%
C[C@@H]1CN([C@H](C)CO)S(=O)(=O)c2ccc(C3=CCCC3)cc2O[C@@H]1CN(C)C(=O)c1ccc(F)cc1 -60.6%
CC(C)C(=O)Nc1ccc2c(c1)C(=O)N(C)[C@H]1CC[C@H](CC(=O)NCCc3ccccc3)O[C@H]1CO2 182%
COc1cccc(NC(=O)C[C@@H]2CC[C@@H]3[C@@H](COc4ccc(NS(=O)(=O)c5cccc(F)c5)cc4C(=O)N3C)O2)c1 -18.3%
Cc1[nH]c(=O)c(C#N)cc1-c1ccccc1 -28.5%
N#Cc1ccc(NC(=O)Nc2ccc(Oc3ccc(NC(=O)Nc4ccc(C#N)cc4)cc3)cc2)cc1 -58.5%
CC(C)C(=O)Nc1ccc2c(c1)C(=O)N(C)[C@@H]1CC[C@H](CC(=O)O)O[C@H]1CO2 -14.9%
Cc1cc(C)cc(OCC(O)CN2CCC(CN3C(=O)c4cccc5cccc(c45)C3=O)CC2)c1 (centres undefined) 1.75%
CCNC(=O)Nc1ccc2c(c1)C(=O)N(C)[C@H]1CC[C@H](CC(=O)Nc3cccc(F)c3)O[C@@H]1CO2 147%

— PubChem BioAssay AID651956 (Broad Institute, 2012)
